The record followed here is PubChem BioAssay (EPA / NIEHS).

Several values for one entry are separate records, joined by “and”; a condition that tells them apart may be missing. Equal values may be shown once. Results filed as inconclusive are left out. Some structures have more than one record in an assay (separate samples or runs), and their calls can disagree. Activity calls are given as the source filed them. Rule for the calls, unless noted: active = hit-call score of the fitted dose curve at least 0.9, where 1 is the maximum; inactive = score below 0.9.

Assay [1] can be described thus: CCTE_Shafer_MEA_dev_mutual_information_norm: CCTE's Neural Network Formation Assay for Mutual Information Normalization, Shafer Lab (AID 2284091).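 For AC50: mutual information between electrodes summarised as area under curve across four recording days; potency is for a decrease in mutual information relative to DMSO.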 The method, boiled down:
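Developing rat cortical networks on 16-electrode MEA wells are treated throughout formation (DIV 0–12). Shared electrode information is recorded four times, converted to area-under-curve, and fitted for decreases against DMSO vehicle.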

A short description of assay [2]: CCTE_Shafer_MEA_dev_correlation_coefficient_mean: CCTE's Neural Network Formation Assay for Mean Correlation Coefficient, Shafer Lab (AID 2284093).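 For AC50: well mean pairwise spike train correlation integrated as AUC over recording days 5 to 12; potency fitted for loss of correlation relative to DMSO vehicle wells.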 The method, boiled down: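 Spontaneous activity recorded on days 5, 7, 9 and 12 post-plating; pairwise spike correlations are averaged across active electrodes and collapsed to an area-under-curve. Rat cortical cultures are dosed from plating through 12 days, with compound renewed at media changes.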

Assay [3] in a line: CCTE_Shafer_MEA_acute_LDH: CCTE's Lactate Dehydrogenase Assay for Cytotoxicity in the Neural Acute Assay, Shafer Lab (AID 2284086; active = hit-call score of the fitted dose curve at least 0.9, where 1 is the maximum;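 note: active means LDH release rises above DMSO vehicle level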). The method, boiled down:
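Medium from rat cortical neuron MEA cultures sampled right after the 40 min compound-exposure recording; released LDH measured by absorbance at 490 nm. Analyzed as signal gain relative to DMSO.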

Assay [4] is described as follows: UKN2_HCS_IMR90_neural_migration: University of Konstanz (UKN) Leist Lab Neural Crest Cell Migration Assay in human induced IMR90 Pluripotent Stem Cells (UKN2) (AID 2284204). As to conditions: actives raise or lower the signal. The procedure, abridged: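 Migration of human IMR90-derived neural crest cells into a stopper-defined gap is imaged after 24 h chemical treatment. Activity is fitted bidirectionally relative to DMSO.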

A short description of assay [5]: IUF_NPC1b_proliferation_BrdU_72hr: Leibniz Research Institute for Environmental Medicine (IUF) 72-hour Neural Progenitor Cell Bromodeoxyuridine (BrdU) Proliferation Assay (NPC1b) (AID 2284207). The method, boiled down: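 Proliferation of primary human neural progenitor cells: 72 h compound treatment at 37C, 5% CO2, pH 7.2-7.6, in EGF/FGF-containing medium. Readout is BrdU uptake (last 16 h) by chemiluminescent ELISA, normalised to DMSO.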

Assay [6] can be described thus: IUF_NPC1a_proliferation_area_72hr: Leibniz Research Institute for Environmental Medicine (IUF) 72-hour Neural Progenitor Cell Proliferation Area Assay (NPC1a) (AID 2284208). The method, boiled down:
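Measured in 3D suspension: each well held one primary hNPC sphere grown with EGF and FGF at pH 7.2-7.6. Compound stayed on for 72 h, then area was imaged; spheres lacking growth factors defined reduced proliferation.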

Assay [7] can be described thus: IUF_NPC1_viability_72hr: Viability Assessment at 72 hours in the Leibniz Research Institute for Environmental Medicine (IUF) Neural Progenitor Cell Proliferation Assay (NPC1) (AID 2284209). The procedure, abridged: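 Single spheres (0.25-0.35 mm) of human fetal cortex-derived neural progenitor cells were grown in proliferation medium with EGF and FGF at 37C and 5% CO2. They were exposed for 72 h without renewal, and viability was read by alamar blue resorufin fluorescence.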

Assay [8] is described as follows: CCTE_Mundy_HCI_Cortical_Synap_Neur_Matur_NeuriteSpotCountPerNeuriteLength: CCTE's Synaptogenesis and Neurite Maturation Assay in rat cortical cells for Neurite Spot Count per Neurite Length, Mundy Lab (AID 2284210). The procedure, abridged: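 Primary rat cortical neurons, compound exposure DIV 7–12, 288.33 h endpoint. Hoechst, anti-MAP2 and anti-synaptophysin labelling; neurite-associated puncta per neurite length scored by automated imaging relative to DMSO controls.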

Assay [9] in a line: CCTE_Mundy_HCI_Cortical_Synap_Neur_Matur_BPCount: CCTE's Synaptogenesis and Neurite Maturation Assay in rat cortical cells for Branch Point Count, Mundy Lab (AID 2284211). The method, boiled down:
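Rat primary cortical cultures, AraC added DIV 5; chemicals dosed DIV 7 through DIV 12. Fixed cells stained for MAP2, synaptophysin and Hoechst; neurite branch points counted by automated high-content imaging, fitted relative to DMSO.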

Assay [10] in a line: UKN4_HCS_LUHMES_neurite_outgrowth: University of Konstanz (UKN) Leist Lab Neurite Outgrowth Assay in human LUHMES cells (UKN4) (AID 2284206). As to conditions: actives raise or lower the signal. The procedure:
UKN4_HCS_LUHMES is a cell-based, multiplexed-readout assay screening for neurite outgrowth and cell viability that uses LUHMES, a human central nervous system cell line, with measurements taken at […] after chemical dosing in a microplate: 96-well plate. UKN4, also referred to as NeuriTox, is an assay that uses LUHMES neuronal precursors as a model of dopaminergic neuronal differentiation. Following a 2-day differentiation period, cells are exposed to chemicals for 24 hr and neurite area is evaluated as a marker of neurite outgrowth using high-content imaging of cells stained with calcein AM. Cell viability is assessed using stain Hoechst H-33342.UKN4_HCS_LUHMES_neurite_outgrowth is an assay component measured from the UKN4_HCS_LHUMES assay. It is designed to make measurements of neurite outgrowth, a form of morphology reporter, as detected with Fluorescence intensity signals by HCS Fluorescent Imaging.The assay endpoint UKN4_HCS_LUHMES_neurite_outgrowth was analyzed with bidirectional fitting relative to DMSO as the negative control and baseline of activity. Using a type of morphology reporter, gain or loss-of-signal activity can be used to understand developmental effects. To generalize the intended target to other relatable targets, this assay endpoint is annotated to the neurodevelopment intended target family, where the subfamily is neurite outgrowth.
Proliferating LUHMES cells are seeded in proliferation medium for 24 hours. Day 0: Medium is changed from proliferation medium to differentiation medium. Day 2: Cell number reaches about 30-40 Mio per T175 flask. Cells are trypsinized and replated onto 96-well plates (30000 cells/well in 90 ul) in differentiation medium without cAMP and GDNF. At about 30 min - 2 hours after seeding, when cells have attached, the compounds are added (10 ul of each dilution; total volume 100 ul). Day 3: 23.5 h after toxicant treatment, cells are live-stained with H-33342 and calcein-AM and incubated for 30 min. After 24 h of treatment (including staining), the cells are imaged using a high-content microscope (Cellomics).

As to `CCC(=O)C(CC(C)N(C)C)(c1ccccc1)c1ccccc1` (stereo not given), the AC50 in assay [1] was 6.23 µM (active); in [2], 7.25 µM (active).

Turning to `CC(C)(C)c1cc(O)ccc1O`, the call in [3] was inactive. Besides, the AC50 in assay [1] is 2.1 µM (active); in assay [2] it was 6.2 µM (active).

Turning to `CCCCCCCCc1ccc(O)cc1`, the outcome in [3] was inactive.

Turning to `COP(=O)(OC)O/C(=C\Cl)c1cc(Cl)c(Cl)cc1Cl`, the outcome in assay [1], in assay [2], in assay [4], in assay [8] and in [9] was inactive. In addition, the AC50 in assay [5] was 51500 nM (active); in assay [6], 41600 nM (active); in [7] it was 34300 nM (active).

As for `O=C(O)C(Cl)(Cl)Cl`, the result in assay [3] was inactive.

In the case of `ClC1(Cl)C2(Cl)C3(Cl)C4(Cl)C(Cl)(Cl)C5(Cl)C3(Cl)C1(Cl)C5(Cl)C24Cl` (stereo not given), the results for the AC50 in [1] and in [2] were 2.05 µM (active) and 2.41 µM (active), respectively.

Consider `CC(C)(C)CC(C)(C)c1ccc(O)cc1`, for which the call in assay [3] was inactive.

As for `COC(=O)Cc1ccccc1`, the call in [3] was inactive.

Consider `O=C1C2(Cl)C3(Cl)C4(Cl)C(Cl)(Cl)C5(Cl)C3(Cl)C1(Cl)C5(Cl)C24Cl` (stereo not given), for which the molecule was classed as inactive in assay [3] and in [8]. Besides, the AC50 in [1] was 0.125 µM (active); in assay [2], 1.15 µM (active); in assay [4], 2170 nM (active); in assay [10], 3440 nM (active); in [9], 22700 nM (active).

Consider `O=C(O)C(F)(F)C(F)(F)C(F)(F)C(F)(F)C(F)(F)C(F)(F)F`, for which the result in assay [1] and in [2] was inactive.

For the molecule `CC(C)(OO)c1ccccc1`, in assay [3], the outcome was inactive.

In the case of `Cn1sc(Cl)cc1=O`, the AC50 in assay [1] was 3.45 µM (active); in assay [2] it was 4.5 µM (active).

As to `O=C(O)C(F)(F)C(F)(F)C(F)(F)C(F)(F)C(F)(F)C(F)(F)C(F)(F)C(F)(F)C(F)(F)C(F)(F)F`, the call in assay [3], in assay [1] and in [2] was inactive.

Consider `CC(=O)[O][Hg][c]1ccccc1`, for which the outcome in [3] was inactive. The concentration at half-maximal activity (AC50) in assay [1] is 0.0082 µM (active); in assay [2], 0.0159 µM (active).

For the molecule `CCOP(=S)(OCC)Oc1nc(Cl)c(Cl)cc1Cl`, the AC50 in assay [1] was 23.2 µM (active) and 15 µM (active); in assay [2], 23.5 µM (active) and 15 µM (active) and 20.4 µM (active); in assay [10] it was 218000 nM (active); in assay [8], 50000 nM (active); in [9], 26700 nM (active). The molecule was called inactive in assay [1], in assay [4], in assay [5], in assay [6], in [7] and in assay [8].

As to `CCC(C)(C)c1ccc(O)c(C(C)(C)CC)c1`, the outcome in assay [3] was inactive.

In the case of `C=C(C)C(=O)[O][Sn]([CH2]CCC)([CH2]CCC)[CH2]CCC`, the call in [3] was inactive. For the same molecule, the AC50 in assay [1] was 0.0123 µM (active); in assay [2], 0.0288 µM (active); in [4], 168 nM (active); in assay [10] it was 97.7 nM (active); in assay [8], 60.7 nM (active); in [9] it was 79.9 nM (active).

Take `CC(C)(c1ccccc1)c1ccc(O)c(C(C)(C)c2ccccc2)c1`: the molecule was called inactive in [3].

Turning to `CC(=O)OC(c1ccccc1)C(Cl)(Cl)Cl` (stereo not given), in assay [3], the result was inactive.

Regarding `C[C@]12CCC(=O)C[C@@H]1CC[C@@H]1[C@@H]2CC[C@]2(C)[C@@H](O)CC[C@@H]12`, in assay [3], the call was inactive.

For the molecule `O=C(Nc1ccc2[nH]ccc2c1)c1cc2cc(F)ccc2n1Cc1cccc(F)c1`, the outcome in [3] was inactive.
